Compound activity (PubChem)
Yp Topo-I inh: blocks Yersinia pestis topoisomerase I activity; Y. pestis Topo-I cleavage product accumulation, plate reader; activity, % at 10 µM; AID 504884; actives 0.064% (n = 360,000); in the data active = activity above about 50%, passing the limit was not always enough
MazF activator: activators of E. coli MazEF toxin-antitoxin RNase. AID 504720. actives 0.32% (n = 350,000). FAM/BHQ RNA-DNA oligo cleavage fluorescence, 5 h. P0AE70. activation, % at 20 µM; in the data active = activation above about 50%
Target sequence (P0AE70 whole entry, looked up): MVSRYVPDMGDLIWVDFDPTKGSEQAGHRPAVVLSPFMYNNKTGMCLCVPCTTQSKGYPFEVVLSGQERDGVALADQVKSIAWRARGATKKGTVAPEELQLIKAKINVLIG
TcdB inh: inhibitors of Clostridioides difficile toxin B glycohydrolase. P18177. TcdB glycohydrolase enzymatic assay, plate reader. inhibition, % at 9.99 µM. actives 0.24% (n = 350,000). AID 652162; in the data active = inhibition above about 10%
FadD28 binding: M. tuberculosis FadD28 bisubstrate binding inhibition; FadD28 bisubstrate probe binding, fluorescence polarization; inhibition, % at 12.5 µM; actives 0.22% (n = 360,000); in the data active = inhibition above about 8.5%, passing the limit was not always enough
Mtb BioA inh: blocks M. tuberculosis BioA enzyme activity. inhibition, % at 9.99 µM. purified M. tuberculosis BioA enzyme, plate reader. AID 602481. actives 0.096% (n = 360,000); in the data active = inhibition above about 40%
DUSP3 inh: blocks human VHR1 dual specificity phosphatase. P51452. recombinant VHR phosphatase, pNPP absorbance. inhibition, % at 13.3 µM. actives 0.52% (n = 290,000). AID 1654; in the data active = inhibition above about 50%
Target sequence (P51452 whole entry, looked up): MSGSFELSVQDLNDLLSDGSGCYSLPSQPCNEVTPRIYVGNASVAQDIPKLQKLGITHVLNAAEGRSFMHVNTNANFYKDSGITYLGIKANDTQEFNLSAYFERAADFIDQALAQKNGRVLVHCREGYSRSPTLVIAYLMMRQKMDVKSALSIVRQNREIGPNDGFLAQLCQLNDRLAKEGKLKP
Each line names hits and unclear results; the compound was inactive in the other large screens. Sampled rows, rich in hits. Any-hit rate of the full collection: about 1%.

CCC(=O)Nc1ccc2c(c1)OC[C@H](C)N(Cc1cccnc1)C[C@H](C)[C@@H](OC)CN(C)C2=O	none (no result: Yp Topo-I inh, MazF activator, FadD28 binding, Mtb BioA inh, DUSP3 inh)
O=C1O[C@@H](c2ccccc2)[C@@H](c2ccccc2)N2[C@@H](c3ccccc3OCCO)[C@]3(C(=O)Nc4ccc(C#CCCO)cc43)[C@@H](C(=O)O)[C@H]12	none (no result: Yp Topo-I inh, MazF activator, FadD28 binding, DUSP3 inh)
CCN1C(=O)NC(=O)/C(=C\c2cn(CC(=O)N3CCCCC3)c3ccccc23)C1=O	MazF activator 117
O=C(C[C@H]1C[C@H]2c3cc(NC(=O)c4cccnc4)ccc3O[C@H]2[C@@H](CO)O1)NCCN1CCCCC1	none (no result: Yp Topo-I inh, MazF activator, FadD28 binding, DUSP3 inh)
Cc1cccc(Nc2ccc(C(=O)O)cc2[N+](=O)[O-])c1C	DUSP3 inh 53
Cc1cc(=O)oc2cc(OCC(=O)NCCc3ccccc3)ccc12	DUSP3 inh 58
COc1cc(/C=C2\CCc3c2nc2ccccc2c3C(=O)O)cc(OC)c1OC	none
COc1cc2[nH]c(=S)n(Cc3cccs3)c(=O)c2cc1OC	TcdB inh 25
Cc1ccc(NNC(=O)c2c(C)noc2C)cc1Cl	none (no result: Mtb BioA inh)
O=C(C[C@H]1C[C@@H]2c3cc(NS(=O)(=O)c4ccc(F)cc4)ccc3O[C@@H]2[C@@H](CO)O1)NCc1ccc(-c2ccccc2)cc1	none (no result: Yp Topo-I inh, MazF activator, FadD28 binding, DUSP3 inh)
O=[N+]([O-])c1cccc(OCc2cn3cccnc3n2)c1	DUSP3 inh 53 (no result: Mtb BioA inh)
Cc1cccc(N2C(=O)NC(=O)/C(=C/c3cc4c(cc3[N+](=O)[O-])OCO4)C2=O)c1	MazF activator 537 (no result: Mtb BioA inh)
O=C(CNC(=O)c1cccc(F)c1)OCC(=O)N1CCN(C(=O)c2ccco2)CC1	none
Cc1cccn2c(=O)c3cc(C(=O)NCc4ccc(F)cc4)c(=N)n(CC4CCCO4)c3nc12 (stereo not given)	DUSP3 inh 56
CCCN1C[C@@H](C)[C@@H](OC)CN(C)C(=O)c2cc(NC(=O)C3CC3)ccc2OC[C@@H]1C	none (no result: Yp Topo-I inh, MazF activator, FadD28 binding, DUSP3 inh)
CO[C@H]1CN(C)C(=O)c2ccc(NC(=O)NC(C)C)cc2OC[C@@H](C)N(C(=O)C2CCC2)C[C@@H]1C	none (no result: Yp Topo-I inh, MazF activator, FadD28 binding, DUSP3 inh)
COc1cccc(CNC(=O)C2CCC(CNS(=O)(=O)c3cccc4cccnc34)CC2)c1 (stereo not given)	DUSP3 inh 56
CCOC(=O)c1nnn(-c2nonc2N)c1-c1cccc2ccccc12	none (no result: TcdB inh)
Cc1ccc(NNC(=O)c2ccno2)cc1C	TcdB inh 88.2 (no result: Mtb BioA inh)
COc1ccc(NC(=O)CSc2ccc([N+](=O)[O-])cc2)cc1S(=O)(=O)N1CCOCC1	FadD28 binding 12.1 (no result: Mtb BioA inh, DUSP3 inh)
Cc1ccc(S(=O)(=O)N2CCC(c3nc4c(nnn4Cc4ccccc4)c(=O)[nH]3)CC2)cc1	none
COc1cccc(OC)c1C(=O)NC(=S)Nc1cccc(NC(=O)c2ccco2)c1	MazF activator 74.8 (no result: Mtb BioA inh)
Cc1cccc(C)c1OCc1nnc(SCC(=O)Nc2ccc(N3CCOCC3)cc2)o1	DUSP3 inh 54 (no result: FadD28 binding, Mtb BioA inh)
COc1ccc(C(=O)NC(Cc2ccccc2)c2ccc3c(c2)OCCCO3)cc1 (stereo not given)	none
CCNC(=O)C[C@H]1CC[C@@H]2[C@@H](COc3ccc(NC(=O)c4ccc5c(c4)OCO5)cc3C(=O)N2C)O1	TcdB inh 14.0 (no result: Yp Topo-I inh, MazF activator, FadD28 binding, DUSP3 inh)
O=S(=O)(O)c1cccc2cccc(Nc3ccccc3)c12	FadD28 binding 81 (no result: DUSP3 inh)
CC(C)NC(=O)N[C@H]1CC[C@H](CC(=O)NCc2ccc(Oc3ccccc3)cc2)O[C@H]1CO	none (no result: Yp Topo-I inh, MazF activator, FadD28 binding, DUSP3 inh)
CCC(=O)Nc1cccc(NC(=O)c2ccc(Br)cc2)c1	none (no result: Mtb BioA inh)
COc1ccc(N2C(=NC(=O)C3CCCO3)SC3CS(=O)(=O)CC32)cc1 (stereo not given)	DUSP3 inh 55.6
CCCn1c(=S)[nH]c2cc(OC)c(OC)cc2c1=O	none
O=c1ccc2[n+]([O-])c3ccc(O)cc3oc-2c1	Yp Topo-I inh 396, FadD28 binding 98 (no result: Mtb BioA inh)
COc1cc(C(CC(=O)Nc2ncccc2C)N2Cc3ccccc3C2=O)cc(OC)c1OC (stereo not given)	DUSP3 inh 53
Cc1cc(C(=O)COC(=O)c2ccccc2O)c(C)n1CC1CCCO1 (stereo not given)	none (no result: DUSP3 inh)
O=C(CC(=O)c1ccncc1)c1ccccc1	none (no result: Mtb BioA inh, DUSP3 inh)
COc1cccc(S(=O)(=O)NCc2ccc(C(=O)N3CCN(c4ccccc4)CC3)cc2)c1	none
COc1cc(NC(=O)Cn2nnc(-c3ccncc3)n2)cc(OC)c1	none
COc1ccccc1-c1cn(CC[C@H]2CC[C@H](NC(=O)c3cnccn3)[C@H](CO)O2)nn1	none (no result: Yp Topo-I inh, MazF activator, FadD28 binding, DUSP3 inh)
CCOC(=O)CSc1nnc(CSc2nc(N)c3c(C)c(C)sc3n2)n1-c1ccccc1	DUSP3 inh 53.8 (no result: Mtb BioA inh)
C/C=C/CN(C(=O)C#Cc1ccccc1)[C@H](CO[Si](C)(C)C(C)(C)C)c1ccccc1	none (no result: Yp Topo-I inh, MazF activator, FadD28 binding, Mtb BioA inh, DUSP3 inh)
COc1ccc(C2CC(=O)Oc3cc(O)ccc32)cc1 (stereo not given)	none (no result: DUSP3 inh)
O=C(Cn1c(SCC(=O)N2CCCc3ccccc32)nc2ccccc21)N1CCCC1	DUSP3 inh 53 (no result: Mtb BioA inh)
C=CC[C@H](O)c1ccc(O)c(F)c1	none (no result: Yp Topo-I inh, MazF activator, FadD28 binding, DUSP3 inh)
O=C(Nc1sc2c(c1C(=O)O)CCC2)c1ccccc1	DUSP3 inh 52.3 (no result: TcdB inh)
C[C@@H]1CN([C@H](C)CO)C(=O)c2cc(C3=CCCC3)cnc2O[C@@H]1CN(C)Cc1ccccc1F	none (no result: Yp Topo-I inh, MazF activator, FadD28 binding, DUSP3 inh)
CC(C)NC(=O)Cn1c(SCC(=O)N2CCCc3ccccc32)nc2ccccc21	none (no result: TcdB inh)
Cc1ccc(S(=O)(=O)Nc2cccc3c2O[C@@H](CN(C)C(=O)Nc2ccc4c(c2)OCO4)[C@@H](C)CN([C@H](C)CO)C3=O)cc1	none (no result: Yp Topo-I inh, MazF activator, FadD28 binding, DUSP3 inh)
O=C(NC(NC(=S)Nc1cccc(Cl)c1)C(Cl)(Cl)Cl)OCc1ccccc1 (stereo not given)	MazF activator 84 (no result: TcdB inh)
